Results filed as inconclusive are left out. Activity calls are given as the source filed them. The call rests on the fitted dose curve; in most records, active means well fitted curve in the direction sought with a large enough effect; inconclusive means small, poorly fitted or top-dose-only effect, or another doubt; inactive means no such curve, though single readings can be large; an effect the other way counts as inactive or inconclusive.
How the values were obtained:
[1] = qHTS of pediatric cancer cell lines to identify multiple opportunities for drug repurposing: Primary screen for OHS-50 cells (AID 1347103); further: nearly all actives have a fitted effect of over 40% in size
Method in brief: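 Cells (500-1,000/well) rested 5 h, then received compounds for 48 h; metabolically active cells were measured by CellTiter-Glo luminescence. Final concentrations spanned up to 46 µM (MIPE, 11-point) or 0.59 nM-46 µM (NPC, 8-point) in primary screens, 11-point in follow-ups.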

[2] = qHTS of pediatric cancer cell lines to identify multiple opportunities for drug repurposing: Primary screen for RD cells (AID 1347104); further: nearly all actives have a fitted effect of over 55% in size
Method in brief: (§1)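 Plated cells (500-1,000 per well, growth media) were allowed to settle for 5 hours, treated with compound dilutions for 48 hours, then lysed with CellTiter-Glo for 15 min at room temperature before luminescence reading.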

[3] = qHTS of pediatric cancer cell lines to identify multiple opportunities for drug repurposing: Primary screen for MG 63 (6-TG R) cells (AID 1347105); further: nearly all actives have a fitted effect of over 50% in size
Method in brief: as §1

[4] = qHTS of pediatric cancer cell lines to identify multiple opportunities for drug repurposing: Primary screen for control Hh wild type fibroblast cells (AID 1347106);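 further: series mostly up to about 46 µM; a drop in luminescence marks cytotoxicity and a rise apparent proliferation; nearly all actives have a fitted effect of over 55% in size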
Method in brief: (§2)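 Cells (500-1,000/well) in growth media were settled 5 h at 37 degrees C, then given compounds for 48 h. Viability was read as CellTiter-Glo luminescence. Primary runs used MIPE at 11 points (0.78 nM-46 µM) and NPC at 8 points (0.59 nM-46 µM); follow-ups used 11 points.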

[5] = qHTS of pediatric cancer cell lines to identify multiple opportunities for drug repurposing: Primary screen for Rh30 cells (AID 1347107); further: series mostly up to about 46 µM; nearly all actives have a fitted effect of over 75% in size
Method in brief: as §2

[6] = qHTS of pediatric cancer cell lines to identify multiple opportunities for drug repurposing: Primary screen for Rh41 cells (AID 1347108);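 further: series mostly up to about 46 µM; luminescence drop marks cytotoxic hits; nearly all actives have a fitted effect of over 70% in size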
Method in brief: as §1

Measured: Potency

COc1ccc(CCC(C)=O)cc1
inactive: all assays above

COCCc1ccc(OCC2CO2)cc1 (stereo not given)
inactive: all assays above

CO/N=C(/C(=O)N[C@@H]1C(=O)N2C(C(=O)[O-])=C(C[n+]3ccn4ncccc43)CS[C@H]12)c1nsc(N)n1
inactive: all assays above

COCCc1ccccn1
inactive: all assays above

CCO[C@H](Cc1ccc(OCCc2ccc(OS(C)(=O)=O)cc2)cc1)C(=O)O
inactive: all assays above

N[C@@H](Cc1cc(I)c(O)c(I)c1)C(=O)O
inactive: all assays above

O=C(O)CCC(=O)OC[C@@H](NC(=O)C(Cl)Cl)[C@H](O)c1ccc([N+](=O)[O-])cc1
inactive: all assays above

Cc1ccc(-c2ccccc2C#N)cc1
inactive: all assays above

COc1cc(NS(=O)(=O)c2ccc(N)cc2)nc(C)n1
inactive: all assays above

OC1(c2ccccc2)CCNCC1
inactive: all assays above

NS(=O)(=O)c1ccc(N2CCCCS2(=O)=O)cc1
inactive: all assays above

CN1CCN(N)CC1
inactive: all assays above

Cc1cc(C(C)(C)C)c(O)c(C(C)(C)C)c1
inactive: all assays above

Cc1ncc([N+](=O)[O-])n1C
inactive: all assays above

NC(=O)NC1N=C([O][Al])NC1=O (stereo not given)
inactive: all assays above

CC(NC(CCc1ccccc1)C(=O)O)C(=O)N1C(=O)N(C)CC1C(=O)O (stereo not given)
inactive: all assays above

COc1cc(C(=O)NC2CCCNC2)cc(OC)c1OC (stereo not given)
inactive: all assays above

CC(=O)N(CC(=O)N(C)C)c1ccccc1
inactive: all assays above

OCCCc1ccccc1
inactive: all assays above

C/C(=N\O)[C@@H](C)NCC(C)(C)CN[C@H](C)/C(C)=N/O
inactive: all assays above

COC(=O)C1=C(C)NC(C)=C(C(=O)OCCc2ccc(N3CCN(C(c4ccccc4)c4ccccc4)CC3)cc2)C1c1cccc([N+](=O)[O-])c1 (stereo not given)
inactive: all assays above

CC(=O)N(CC(O)CO)c1c(I)c(C(=O)NCCO)c(I)c(C(=O)NCC(O)CO)c1I (stereo not given)
inactive: all assays above

Nc1ccc([N+](=O)[O-])c(C(F)(F)F)c1
inactive: all assays above

CN=C(N)NC(=O)Nc1c(C)cccc1C
inactive: all assays above

CCOC(=O)CN1CCCC1=O
inactive: all assays above

CCOC(=O)Oc1ccc(CCNC(=O)[C@H](CCSC)NC(C)=O)cc1OC(=O)OCC
inactive: all assays above

Cc1sccc1Br
inactive: all assays above

Oc1cccc2[nH]ccc12
inactive: all assays above

CC(C)(C)NCC(O)COc1ccccc1OCC1CCCO1 (stereo not given)
inactive: all assays above

COC(=O)c1ccc(NC(C)=O)cc1OC
inactive: all assays above

N#Cc1cc(NC(=O)C(=O)O)c(Cl)c(NC(=O)C(=O)O)c1
inactive: all assays above

Cc1cnc(NS(=O)(=O)c2ccc(N)cc2)nc1
inactive: all assays above

Cc1cccc(OCC(O)CNC(C)(C)C)c1C (stereo not given)
inactive: all assays above

O=C1CC2(CCCC2)CC(=O)N1
inactive: all assays above

CCn1ccc(NS(=O)(=O)c2ccc(N)cc2)nc1=O
inactive: all assays above

CC(=O)c1ccc(O)c(C(N)=O)c1
inactive: all assays above

C=CC[N+]1([C@H]2C[C@H]3[C@@H]4CC[C@H]5C[C@H](OC(C)=O)[C@@H](N6CCCCC6)C[C@]5(C)[C@H]4CC[C@]3(C)[C@H]2OC(=O)CC)CCCCC1
inactive: all assays above

COc1ccccc1OCC1CNC(=O)O1 (stereo not given)
inactive: all assays above

Cc1onc(-c2c(Cl)cccc2Cl)c1C(=O)Cl
inactive: all assays above

O=C(Oc1ccccc1)c1cccc(C(=O)Oc2ccccc2)c1
inactive: all assays above

CC1CC(=O)NN=C1c1ccc(NCC(C)(C)NCC(O)COc2cc(Cl)ccc2C#N)cc1 (stereo not given)
inactive: all assays above

Brc1ccccc1-c1ccccc1
inactive: all assays above

C[C@H]1C[C@H](O)c2ccsc2S1(=O)=O
inactive: all assays above

COC(=O)c1cc(S(N)(=O)=O)ccc1OC
inactive: all assays above

CC(=O)CC/C=C(\C)CC/C=C(\C)CC/C=C(\C)CCC=C(C)C
inactive: all assays above

CC1(C)O[C@@H]2C[C@H]3[C@@H]4C[C@H](F)C5=CC(=O)C=C[C@]5(C)[C@@]4(F)[C@@H](O)C[C@]3(C)[C@]2(C(=O)CO)O1
inactive: all assays above

OC1(c2ccc(Cl)cc2)CCNCC1
inactive: all assays above

O=C(OCC1(COC(=O)c2cccnc2)CCCC(COC(=O)c2cccnc2)(COC(=O)c2cccnc2)C1O)c1cccnc1
inactive: all assays above

CC(CCc1ccc2c(c1)OCO2)NN (stereo not given)
inactive: all assays above

O=C(CO)[C@@H](O)[C@H](O)[C@@H](O)CO
inactive: all assays above

CC(=O)N1CCN(c2ccc(O)cc2)CC1
inactive: all assays above

CCOC(=O)c1ccc(OCCN2C[C@H](O)[C@@H](O)[C@H](O)[C@H]2CO)cc1
inactive: all assays above

Cc1ccccc1N1CCN(CCc2nnc3n2CCCC3)CC1
inactive: all assays above

CCCc1ncc(C(=O)O)s1
inactive: all assays above

CSCC[C@H](NC(=O)[C@H](Cc1c[nH]c2ccccc12)NC(=O)CCNC(=O)OC(C)(C)C)C(=O)N[C@@H](CC(=O)O)C(=O)N[C@@H](Cc1ccccc1)C(N)=O
inactive: all assays above

O=C1CC[C@H](C(=O)N2CCCCC2)N1
inactive: all assays above

CCC(=O)O[C@H]1[C@H](O[C@@H]2[C@@H](C)[C@H](O[C@H]3C[C@@](C)(OC)[C@@H](O)[C@H](C)O3)[C@@H](C)C(=O)O[C@H](CC)[C@@](C)(O)[C@H](O)[C@@H](C)C(=O)[C@H](C)C[C@@]2(C)O)O[C@H](C)C[C@@H]1N(C)C
inactive: all assays above

C1N2CN3CN1CN(C2)C3
inactive: all assays above

C=C(C)C(=O)OCC(O)CO (stereo not given)
inactive: all assays above

Cc1ccc2c(Cl)cc(Cl)c(O)c2n1
inactive: all assays above

From PubChem BioAssay (NCATS)
